# Bioassay records: PubChem BioAssay, Broad Institute
# aSyn UTR act – Activators via SNCA 5'UTR binding, MLPCN; alpha-synuclein 5'UTR reporter, activators screen; activity score, % (tested at 7.5 µM), hits read low; actives 7.1% (n = 300,000); AID 1814; in the data active means activity score below about -60%
# Numbers without * were called inactive. Not all results are given here.
SMILES,aSyn UTR act
COC(=O)/C=C/c1ccccc1S(=O)(=O)N(Cc1ccccc1)Cc1ccco1,89
COc1ccc(CCNC(=O)C(=O)NCc2ccccc2)cc1OC,-82*
Cc1ccc(-n2nc3c([n+]2[O-])CCc2c-3no[n+]2[O-])cc1,-141*
CCOCC(=O)Nc1c(C(=O)Nc2ccc(OC)cc2OC)oc2ccccc12,-82*
CCOc1ccc(NC(=S)NC(=O)c2ccco2)cc1,-250*
CN1Cc2cc(C(=O)c3cc(Cl)cc(CSc4ncccn4)c3O)cnc2NC1=O,79
CCOC(=O)c1ccc(Nc2cc(C)nc(-c3ccccc3)n2)cc1,-213*
CCc1ccc2oc(-c3cc(N=Cc4cccc(OC)c4O)ccc3O)nc2c1,-146*
CCN(CC)S(=O)(=O)c1ccc(N/N=C/c2ccc(O)cc2O)nc1,90
Clc1ccc(CSc2ccc(-c3ccco3)nn2)cc1,-165*
CC(C)(C)C1CCC(C(=O)Nc2nccs2)CC1 (configuration not stated),-102*
Cc1ccc(OCc2nc(-c3ccccc3)no2)c(C)c1,-212*
CC(Oc1ccccc1)C(=O)NC1=NCCS1 (configuration not stated),-108*
CCCOc1ccc2nc(NC(=O)OC)[nH]c2c1,84
COc1ccc(CNC(=O)c2ccc(C(C)(C)C)cc2)cc1,-126*
c1ccc(-n2ncc3c(NCCN4CCCCC4)ncnc32)cc1,-133*
CCCC(C(=O)Nc1ccc2c(C)cc(=O)oc2c1)c1ccccc1 (configuration not stated),-66*
COc1cccc(NC(=O)Nc2cc(C)ccc2F)c1,-73*
CCn1ccnc1CN(C)C(=O)c1cc(COc2ccccc2SC)on1,-101*
CCc1cccc(NC(=O)c2cnn(-c3ccccc3)c2C)c1,-144*
Nc1cc(-c2ccc(Br)cc2)nn1Cc1ccccc1,-196*
CN(C)CCCN(C(=O)CCc1ccccc1)c1nc2ccc(Cl)cc2s1,109
CCc1c(-c2ccccc2)nc2sc3c(c2c1N)CCCC3,-113*
Cc1nc2ccc(C(=O)c3ccccc3)cc2[nH]1,-95*
CC(C)(C)c1ccc(NC(=O)Nc2ccc(OCC(=O)N3CCOCC3)cc2)cc1,-72*
SMILES,aSyn UTR act
Cn1nc(-c2ccccn2)nc2c(=O)n(C)c(=O)nc1-2,94
COc1ccc(C(=O)/C(C#N)=N/Nc2ccc([N+](=O)[O-])cc2)cc1,102
Cc1cc(CNC(=O)c2ccc3nc(Cc4ccccc4F)oc3c2)nn1C,-135*
O=C(COC(=O)c1ccc[nH]c1=O)NCCc1ccc(Cl)cc1Cl,-98*
Cc1cc(C(=O)NC2Cc3ccccc3C2)c(C)o1,-137*
CCCC(=O)Nc1ccc(C(=O)N/N=C/c2ccc([N+](=O)[O-])o2)cc1,111
Cc1ccc(-n2c(-c3ccc(Br)cc3)c[n+]3c2CCc2ccc4cccnc4c2-3)cc1,86
Cc1cccc(NC(=O)c2ccc(NCCO)c([N+](=O)[O-])c2)n1,-95*
COc1ccc(C(=O)N/C(N)=N/c2nc3ccccc3o2)cc1,-216*
COc1ccc(-c2nnc(SC(C)C(=O)Nc3ccc4c(c3)OCCO4)o2)cc1 (configuration not stated),-101*
Cc1ccc(-n2c(=S)[nH]c3c(oc4ccccc43)c2=O)cc1,-100*
NNc1nc2c(F)cccc2s1,-281*
Cc1ccc(C(=O)Nc2ccccc2C(N)=O)o1,-78*
COc1cc(CC(=O)OCC(=O)c2ccc3c(c2)OCCO3)cc(OC)c1OC,100
O=C1NCCC/C1=N/Nc1cc(F)ccc1F,-113*
COC(=O)c1c(NC(=O)c2cccnc2)sc(C(=O)N(C)C)c1C,-84*
O=C(c1ccc(F)cc1)N1CCC(c2ccccc2)C1 (configuration not stated),-84*
COc1ccccc1N(Cc1ccccc1)S(=O)(=O)c1cccc(C(=O)Nc2ccc(C(C)=O)cc2)c1,-88*
CC(C)c1ccc(CNc2ccc([N+](=O)[O-])cn2)cc1,-78*
COc1ccc(C/C(C)=N/NC(=S)Nc2ccccc2)cc1,-124*
CCOc1cc(C(C(=O)NCC2CCCO2)N(C(=O)Cn2nnc3ccccc32)c2ccc(C(C)=O)cc2)ccc1O (configuration not stated),-67*
Cc1cc(=O)[nH]c(N/N=C/c2sccc2C)n1,-90*
COc1cc(/C=N/NC(=O)c2ccoc2C)cc(OC)c1O,-90*
C/C(=C\C(=O)c1ccc(C)cc1)Nc1cccc(O)c1,-284*
Cc1ccc2c(C(=O)CSc3ccccc3)c(C)[nH]c2c1,-109*
SMILES,aSyn UTR act
Cn1c(C(=O)Nc2ccccc2)cc2sccc21,-172*
CCN(CC)Cc1c(NC(=O)c2ccccc2)sc(C)c1C,-87*
[O-]/[N+](=C\c1ccco1)c1ccc(Cl)cc1,-164*
NC(=S)N=Nc1ccc(NN=C(N)N)cc1,68
CCCCOc1cccc(-c2cc(C(=O)NNC(=S)NCC)c3ccccc3n2)c1,-69*
O=C(NCCC1=CCCCC1)c1cnsn1,-65*
CCOC(=O)c1csc(NC(=O)c2cccs2)n1,-109*
CC1CCN(C(=O)CSc2nc3ccccc3s2)CC1,-154*
COc1ccc(C(=O)Nc2cc(C(=O)NCCc3ccccc3)ccc2Cl)cc1,-69*
O=C(O)c1ccc(/C=N/Nc2ccc(F)cc2F)cc1,-111*
Cc1ccc(C)n1-c1cccc(NC(=O)c2ccccc2)c1,-73*
Cc1cc(C)c([N+](=O)[O-])cc1-c1ccc(/C=N/c2c(-c3ccco3)nc3ccccn23)o1,-92*
[O-]/C(=C(\C(=S)Nc1cccc2ccccc12)[n+]1ccccc1)c1ccc(Cl)s1,-63*
Cc1cc(C)c(S(=O)(=O)Nc2ccc3c4c(cccc24)CC3)c(C)c1,106
Cc1occc1C(=O)Nc1cc(C(C)(C)C)on1,-101*
CCOC(=O)Cn1c(=NC(=O)c2ccc([N+](=O)[O-])s2)sc2ccccc21,-180*
COc1c(OC)c(O)c2c(=O)cc(-c3c(O)cccc3O)oc2c1OC,-64*
O=C(c1cnsn1)N1CCC(CO)(Cc2cccc(F)c2)CC1,-138*
CCOC(=O)CC(=O)CSc1nc2c(cc1C#N)CCCCC2,-138*
CCc1c(C(=O)Nc2ccc(C)c(C)c2)[nH]c(C)c1C(C)=O,-146*
CCOc1cc(/C=N/NC(=O)Nc2ccccc2)ccc1O,-197*
O=C(Nc1ccc(F)cc1F)c1cc(-c2ccc3c(c2)OCO3)on1,-110*
C=CCn1c(SCC(=O)Nc2ccc(F)cc2F)nnc1-c1cnccn1,-107*
CCN1CCN(/C=N/c2nc3c(s2)CCCC3)CC1,66
Cc1onc(-c2ccccc2)c1C(=O)NC(=S)NNC(=O)c1ccc(O)cc1O,64
SMILES,aSyn UTR act
CCOC(=O)N/N=C/c1c(C)nn(-c2ccccc2Cl)c1Cl,-91*
O=C(Nc1nc2c(F)c(F)c(F)cc2s1)c1ccco1,-179*
COc1ccc(/C=C/C2=Nc3ccccc3NC(C)(C)C2)cc1OC,-78*
Cc1ccc(-c2nc(C#N)c(NCc3ccco3)o2)cc1,-145*
Cc1nn(-c2ccc(N3CCCCC3)nn2)c(C)c1CCC(=O)Nc1cccc(F)c1,-120*
NC(=O)c1ccccc1N/C=C/C(=O)c1ccco1,-97*
CC(=O)Oc1ccc(/C=N/NC(=S)Nc2ccccc2)cc1,-149*
Cc1cccc(NC(=O)Cn2c(/C=C/c3ccccc3)nc3ccccc32)c1,-123*
COc1ccc(NC(=O)N2CCn3c2nc2ccccc23)cc1,-64*
Cc1cc(N2CCCC2)nc(-c2ccccc2O)n1,-62*
c1cc2cc(-c3c(-c4ccc5c(c4)OCO5)noc3-c3ccsc3)ccc2[nH]1,-81*
